Test results taken from PubChem BioAssay (EPA / NIEHS).
Results filed as inconclusive are left out. The source made the active and inactive calls. Rule for the calls, unless noted: active = hit-call score of the fitted dose curve at least 0.9, where 1 is the maximum; inactive = score below 0.9.

Experiments:
[1] = CCTE_Mundy_HCI_Cortical_Synap_Neur_Matur_BPCount: CCTE's Synaptogenesis and Neurite Maturation Assay in rat cortical cells for Branch Point Count, Mundy Lab (AID 2284211)
In short: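 Rat primary cortical cultures, AraC added DIV 5; chemicals dosed DIV 7 through DIV 12. Fixed cells stained for MAP2, synaptophysin and Hoechst; neurite branch points counted by automated high-content imaging, fitted relative to DMSO.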

[2] = CCTE_Mundy_HCI_Cortical_NOG_NeuriteCount: CCTE's Neurite Outgrowth Assay in rat cortical cells for Neurite Count, Mundy Lab (AID 2284212);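 note: cells fixed about two days after chemical exposure began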
In short: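 Neurite number per cell from high-content imaging of betaIII-tubulin immunostaining, with Hoechst nuclear counterstain.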

[3] = CCTE_Mundy_HCI_Cortical_NOG_NeuriteLength: CCTE's Neurite Outgrowth Assay in rat cortical cells for Neurite Length, Mundy Lab (AID 2284213);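 for AC50: neurites imaged about 48 to 50 h after chemical exposure began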
In short: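 Neurite length was read by high-content imaging of βIII-tubulin-labelled neurites in rat primary cortical cultures. Activity was fitted relative to DMSO.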

[4] = CCTE_Mundy_HCI_Cortical_Synap_Neur_Matur_NeuriteLength: CCTE's Synaptogenesis and Neurite Maturation Assay in rat cortical cells for Neurite Length, Mundy Lab (AID 2284214)
In short: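 Rat cortical neurons, AraC at DIV 5; compound + media change DIV 7, end DIV 12 (288.33 h). Fix, MAP2/synaptophysin/Hoechst immunostain, automated HCI of neurite length vs DMSO.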

[5] = CCTE_Mundy_HCI_Cortical_Synap_Neur_Matur_NeuriteSpotCountPerNeuron: CCTE's Synaptogenesis and Neurite Maturation Assay in rat cortical cells for Neurite Spot Count per Neuron Count, Mundy Lab (AID 2284215)
In short: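 Rat primary cortical cells received AraC at DIV 5, then chemicals with a media change at DIV 7, and were fixed at DIV 12. Synaptophysin puncta on MAP2-stained neurites per neuron were counted by high-content imaging, fitted relative to DMSO.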

[6] = CCTE_Mundy_HCI_Cortical_Synap_Neur_Matur_SynapseCount: CCTE's Synaptogenesis and Neurite Maturation Assay in rat cortical cells for Synapse Count, Mundy Lab (AID 2284218)
In short: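 Primary rat cortical culture; AraC DIV 5 to arrest glia; compound + media change DIV 7; terminated DIV 12. PFA/Hoechst fix, anti-MAP2 + anti-synaptophysin immunostain; HCI synapse count/neuron; DMSO = baseline.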

[7] = CCTE_Mundy_HCI_Cortical_Synap_Neur_Matur_NeuriteCount: CCTE's Synaptogenesis and Neurite Maturation Assay in rat cortical cells for Neurite Count, Mundy Lab (AID 2284222)
In short: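 Rat primary cortical cells; AraC added at DIV 5, chemicals dosed with media change at DIV 7 through DIV 12. MAP2/synaptophysin/Hoechst immunostaining, high-content imaging of neurite number; fitted relative to DMSO.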

[8] = CCTE_Mundy_HCI_hN2_NOG_NeuriteCount: CCTE's Neurite Outgrowth Assay in human hN2 cells for Neurite Count, Mundy Lab (AID 2284219; active = hit-call score of the fitted dose curve at least 0.9, where 1 is the maximum)
In short: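 In this morphology assay, hNP1-derived neurons received test chemical 2 h post-plating and were fixed two days later in warm paraformaldehyde/sucrose containing Hoechst 33342. Neurites, labelled by rabbit anti-βIII-tubulin (1:800) and Alexa Fluor-488 (1:500), were counted automatically.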

[9] = CCTE_Mundy_HCI_hN2_NOG_NeuriteLength: CCTE's Neurite Outgrowth Assay in human hN2 cells for Neurite Length, Mundy Lab (AID 2284220; active = hit-call score of the fitted dose curve at least 0.9, where 1 is the maximum)
In short: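 Using βIII-tubulin immunofluorescence and Hoechst nuclear counterstain, this component quantifies neurite length in hNP1-derived neurons.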

[10] = CCTE_Mundy_HCI_hN2_NOG_NeuronCount: CCTE's Neurite Outgrowth Assay in human hN2 cells for Neuron Count, Mundy Lab (AID 2284221; active = hit-call score of the fitted dose curve at least 0.9, where 1 is the maximum)
In short: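 Read-out is the number of betaIII-tubulin-positive neurons imaged by automated high-content analysis, with DMSO as negative control.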

Measured: AC50

Cc1cc(C(F)(C(F)(F)F)C(F)(F)F)ccc1NC(=O)c1cccc(I)c1C(=O)NC(C)(C)CS(C)(=O)=O
inactive: [1] | [2] | [3] | [4] | [5] | [6] | [7]

CNC(=O)CSP(=O)(OC)OC
inactive: [1] | [2] | [3] | [4] | [5] | [6] | [8] | [9] | [7]

NC(=O)c1ccc(N)nc1
inactive: [8] | [9]
active: [1] 9.07 µM | [2] 14.5 µM | [3] 14 µM | [4] 9.47 µM | [5] 9.32 µM | [6] 9.12 µM | [10] 0.000862 µM | [7] 18.7 µM

CCOCn1c(-c2ccc(Cl)cc2)c(C#N)c(Br)c1C(F)(F)F
active: [1] 13.1 µM | [2] 23.2 µM | [3] 22.4 µM | [4] 15.5 µM | [5] 13.5 µM | [6] 13.5 µM | [7] 16.4 µM

OC(Cc1ccccc1Cl)(Cn1[nH]cnc1=S)C1(Cl)CC1 (stereo not drawn)
inactive: [2] | [3]
active: [1] 50 µM | [4] 42.7 µM | [5] 50 µM | [6] 50 µM | [7] 50 µM

CS(=O)(=O)c1ccc(C(=O)C2C(=O)CCCC2=O)c(Cl)c1COCC(F)(F)F
inactive: [1] | [2] | [3] | [4] | [5] | [6] | [7]

Cc1ccccc1OP(=O)(Oc1ccccc1C)Oc1ccccc1C
inactive: [7]
active: [1] 26.4 µM | [2] 19.2 µM | [3] 19.6 µM | [4] 3.54 µM | [5] 3.81 µM | [6] 3.85 µM

CC(C)[C@@H](Nc1ccc(C(F)(F)F)cc1Cl)C(=O)OC(C#N)c1cccc(Oc2ccccc2)c1 (stereo partly drawn)
inactive: [1] | [2] | [3] | [4] | [6] | [7]
active: [5] 4.59 µM

CC1(C)[C@H](C(=O)O[C@H](C#N)c2cccc(Oc3ccccc3)c2)[C@@H]1/C=C(\Cl)C(F)(F)F
active: [1] 2.28 µM | [2] 19.9 µM | [3] 19.5 µM | [4] 2.35 µM | [5] 2.16 µM | [6] 2.13 µM | [7] 3.48 µM
